Experimental data taken from PubChem BioAssay AID1159580 (chemical genetic matrix, 2015).
“And” between values parts separate entries of the source, which are not always exact repeats. Equal values may be shown once. The whole screen tested about 5,500 compounds, of which about 2,000 (36%) were called active. Not shown: some 18% with an inconclusive outcome. Cut-off read from the data, not from the text of the source: active = normalized growth mostly below about 0.91 (no sharp cut-off); inconclusive = no clear call, values can overlap the other calls; inactive = mostly above about 0.92. The list shows a part of the results.

Assay: chemical genetic growth profiling, strain panel (AID 1159580);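 note: tested at 20 µM; growth read once vehicle control cultures reached saturation at 30 °C; 1 = growth at the plate median or of vehicle wells; lower values mean less growth of the strain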
Conditions: S. cerevisiae deletion strains, growth OD

Measured: normalized growth

O=C(/C=C/c1ccc(O)cc1)c1ccc(O)cc1O
inactive: locus YAL013W, strain DEP1, stronger effect = lower value 0.996 and 0.982 | locus YAL021C, strain ccr4, stronger effect = lower value 0.981 | locus YAL026C, strain drs2, stronger effect = lower value 1.02 | locus YAL030W, strain snc1, stronger effect = lower value 1.01 | locus YAL040C, strain CLN3, stronger effect = lower value 0.986 | locus YBL061C, strain skt5, stronger effect = lower value 1 | locus YBR009C, strain hhf1, stronger effect = lower value 0.999 | locus YBR021W, strain FUR4, stronger effect = lower value 1.04 | locus YBR023C, strain chs3, stronger effect = lower value 0.997 | locus YBR171W, strain sec66, stronger effect = lower value 1.01 | locus YBR229C, strain ROT2, stronger effect = lower value 0.987 | locus YBR231C, strain swc5, stronger effect = lower value 0.979 | locus YBR279W, strain paf1, stronger effect = lower value 0.99 | locus YCL011C, strain gbp2, stronger effect = lower value 0.995 | locus YCL016C, strain dcc1, stronger effect = lower value 0.991 | locus YCL029C, strain bik1, stronger effect = lower value 0.945 | locus YCL061C, strain MRC1 (second series), stronger effect = lower value 1.01 | locus YCL069W, strain vba3, stronger effect = lower value 1.01 | locus YCR088W, strain abp1, stronger effect = lower value 1.01 | locus YDL005C, strain med2, stronger effect = lower value 1.02 | locus YDL035C, strain GPR1, stronger effect = lower value 0.98 | locus YDL040C, strain nat1, stronger effect = lower value 1 | locus YDL074C, strain BRE1, stronger effect = lower value 0.912 | locus YDL101C, strain DUN1, stronger effect = lower value 1 | locus YDL185W, strain tfp1, stronger effect = lower value 0.919 | locus YDL192W, strain arf1, stronger effect = lower value 0.948 | locus YDR001C, strain nth1, stronger effect = lower value 1 | locus YDR069C, strain doa4, stronger effect = lower value 1 | locus YDR101C, strain arx1, stronger effect = lower value 0.96 | locus YDR137W, strain rgp1, stronger effect = lower value 1.08 | locus YDR150W, strain NUM1, stronger effect = lower value 0.991 and 1.01 | locus YDR159W, strain sac3, stronger effect = lower value 0.99 | locus YDR162C, strain NBP2, stronger effect = lower value 1.02 | locus YDR195W, strain ref2 1.04 | locus YDR297W, strain sur2, stronger effect = lower value 1 | locus YDR318W, strain mcm21, stronger effect = lower value 0.966 | locus YDR334W, strain swr1, stronger effect = lower value 1 | locus YDR335W, strain msn5, stronger effect = lower value 1.02 | locus YDR363W, strain ESC2, stronger effect = lower value 1.01 | locus YDR388W, stronger effect = lower value 0.96 | locus YDR392W, strain spt3, stronger effect = lower value 0.892 | locus YDR502C, strain sam2, stronger effect = lower value 0.963 | locus YEL003W, strain gim4, stronger effect = lower value 1.01 | locus YEL037C, strain rad23, stronger effect = lower value 1.01 | locus YEL061C, strain CIN8 (second series), stronger effect = lower value 1.01 | locus YEL061C, strain CIN8, stronger effect = lower value 0.992 | locus YER002W, strain NOP16, stronger effect = lower value 0.985 | locus YER015W, strain faa2, stronger effect = lower value 1 | locus YER016W, strain bim1, stronger effect = lower value 1.01 | locus YER110C, stronger effect = lower value 0.955 | locus YER111C, strain swi4, stronger effect = lower value 1.02 | locus YER155C, strain BEM2 (second series), stronger effect = lower value 0.97 | locus YER155C, strain BEM2, stronger effect = lower value 0.972 | locus YER167W, strain BCK2, stronger effect = lower value 0.971 | locus YFR010W, strain ubp6, stronger effect = lower value 1.02 | locus YGL078C, strain dbp3, stronger effect = lower value 1.01 | locus YGL086W, strain mad1, stronger effect = lower value 0.958 | locus YGL167C, strain pmr1, stronger effect = lower value 1.02 | locus YGL173C, strain kem1, stronger effect = lower value 1.02 | locus YGL227W, strain vid30, stronger effect = lower value 1.01 | locus YGL240W, strain doc1, stronger effect = lower value 0.994 | locus YGL248W, strain PDE1, stronger effect = lower value 1.01 | locus YGL253W, strain hxk2, stronger effect = lower value 0.987 | locus YGR078C, strain PAC10, stronger effect = lower value 0.997 and 0.992 | locus YGR135W, strain pre9, stronger effect = lower value 0.941 | locus YGR252W, strain gcn5, stronger effect = lower value 0.935 | locus YHR013C, strain ard1, stronger effect = lower value 1.03 | locus YHR027C, strain rpn1, stronger effect = lower value 1.01 | locus YHR030C, strain SLT2, stronger effect = lower value 0.98 and 0.955 | locus YHR079C, strain IRE1 (second series), stronger effect = lower value 0.959 | locus YHR079C, strain IRE1, stronger effect = lower value 0.895 | locus YHR094C, strain hxt1, stronger effect = lower value 0.965 | locus YHR129C, strain ARP1, stronger effect = lower value 0.978 | locus YHR142W, strain chs7, stronger effect = lower value 0.985 | locus YHR200W, strain rpn10, stronger effect = lower value 0.944 | locus YIL066C, strain RNR3, stronger effect = lower value 0.975 | locus YIL073C, strain SPO22, stronger effect = lower value 0.96 | locus YIL125W, strain kgd1, stronger effect = lower value 0.963 | locus YIR030C, strain dcg1, stronger effect = lower value 0.973 | locus YJL092W, strain hpr5, stronger effect = lower value 1.01 | locus YJL095W, strain BCK1 (second series), stronger effect = lower value 1.01 | locus YJL095W, strain BCK1, stronger effect = lower value 1.01 and 0.977 | locus YJL115W, strain asf1, stronger effect = lower value 1.02 | locus YJL129C, strain trk1, stronger effect = lower value 0.983 | locus YJL134W, strain LCB3, stronger effect = lower value 0.97 | locus YJL154C, strain vps35, stronger effect = lower value 1.02 | locus YJL164C, strain tpk1, stronger effect = lower value 0.986 | locus YJL166W, strain qcr8, stronger effect = lower value 1.01 | locus YJL168C, strain set2, stronger effect = lower value 0.963 | locus YJL187C, strain SWE1 (second series), stronger effect = lower value 0.994 | locus YJR043C, strain POL32, stronger effect = lower value 0.961 | locus YJR066W, strain TOR1, stronger effect = lower value 0.904
